Source: PubChem (National Center for Advancing Translational Sciences (NCATS))
An excerpt weighted towards active compounds, which were near 8% of everything screened.
HCMV inh: blocks human cytomegalovirus replication; HFF cells, HCMV-luciferase reporter, 72 h; hits give low values; actives 4.5% (n = 410,000); activity change, negative = inhibition, % at 57.5 µM; AID 1259415; in the data active means activity change below about -60%; inconclusive means no clear call, values can overlap the other calls; inactive means above about -39%; further: on the % scale 0 is the no-effect control and ±100 the full control effect
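Luciferase read-out from HCMV-luciferase-infected HFFs (MOI 1 PFU/cell) 72 h post infection at 37C; compounds added after 16 h cell attachment; activity normalized between buffer-only basal and Salinomycin (10uM) inhibitor controls.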
SARS PLP yeast: SARS-CoV PLP inhibition in yeast; actives 0.19% (n = 330,000); Potency, µM (titrated, usually from 32.9 µM), inactives show at the top dose activity, positive = growth rescue, usual class: activators; S. cerevisiae expressing SARS-CoV PLpro, growth rescue; calls by dose curve; further: potency means the concentration at half of the fitted maximal effect; 0% is about no effect; nearly all actives have a fitted effect of over 55% in size
HCV inhibitor: blocks hepatitis C virus; Huh7.5.1 HCVcc-Cre infection, luciferase reporter, 44 h; Potency, µM (titrated, usually from 41.8 µM), for inactives: at the highest dose activity change, negative = inhibition, usual class: inhibitors; actives 3.4% (n = 340,000); AID 651820; active means well fitted inhibition curve with a large enough effect; inconclusive means small, poorly fitted or top-dose-only effect, or another doubt; inactive means no such curve, though single readings can be large or run the other way; further: potency means the concentration at half of the fitted maximal effect; on the % scale 0 is the no-effect control and ±100 the full control effect
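Seed cells (1,000/well) for 4 h; treat with compound and infect with HCVcc-Cre, moi about 0.5. Incubate 44 h, then detect luciferase activity.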
MARV entry inh: blocks Marburg virus binding to or entry into cells; AID 540276; Marburg virus pseudotyped entry inhibition, cell reporter; Potency, µM (top dose mostly 37.8 µM), without a hit: at the highest dose activity change, negative = inhibition, usual class: inhibitors; actives 1.8% (n = 300,000); calls by dose curve; tested in HEK293 cells; further: potency means the concentration at half of the fitted maximal effect; on the % scale 0 is the no-effect control and ±100 the full control effect
Lassa entry inh: inhibitors of Lassa virus binding or cell entry; Potency, µM (doses to about 37.9 µM), for inactives: at the top dose activity change, negative = inhibition, hits mostly inhibitors; actives 1.2% (n = 300,000); Lassa virus pseudotype entry inhibition, cell reporter; calls by dose curve; tested in HEK293 cells; further: potency means the concentration at half of the fitted maximal effect; on the % scale 0 is the no-effect control and ±100 the full control effect; nearly all actives have a fitted effect of over 50% in size
FMDV inh: foot and mouth disease virus antiviral activity; AID 1159524; Potency, µM (series often up to 57.9 µM), inactives show at the top dose activity change, negative = inhibition, most hits filed as inhibitors; actives 1.2% (n = 410,000); FMDV antiviral cell-based qHTS; calls by dose curve; tested in HEK293T cells; further: read-out not given here; potency means the concentration at half of the fitted maximal effect; on the % scale 0 is the no-effect control and ±100 the full control effect; nearly all actives have a fitted effect of over 45% in size
* = called active by the depositor; ? = inconclusive; . = no result shown; + = active, no number; ! = a repeat was not active; [ ] = remark or other dose.

SMILES | HCMV inh | SARS PLP yeast | HCV inhibitor | MARV entry inh | Lassa entry inh | FMDV inh
COc1ccccc1NS(=O)(=O)c1ccc(N2CCOCC2)c(NC(=O)c2ccco2)c1 | -25 | 0% | 11µM* | -18%[46.1 µM] | . | 40%
O=C1c2cccc3cccc(c23)C(=O)C1(O)O | -69* | . | -26% | ? | -24% | 22µM*
C=CCn1c(=S)[nH]c2ccc(Br)cc2c1=O | -61* | -6% | 11% | 18% | 2% | -20%
NC(N)=Nc1ccc2[nH]c3c(c2c1)C[C@@]1(O)[C@H]2Cc4ccc(O)c5c4[C@@]1(CCN2CC1CC1)[C@H]3O5 | . | . | ? | 26µM* | 2.3µM* | ?
O=[N+]([O-])c1ccc(-c2c(-c3ccccc3)ncc3cc(F)ccc23)cc1 | -35 | -6% | ? | . | . | -3%
COc1ccc(CCN2C(=O)CSC2=Nc2ccc(C)cc2C)cc1OC | -9 | -1% | ? | ? | ? | 13µM*
Cn1c(=O)c2cc(NC(=O)NCc3ccc(F)cc3)ccc2n1C/C=C/c1ccccc1 | -63* | . | . | . | . | 20%
COc1cccc(C(C(=O)NC2CCCCC2)N(C(=O)c2cccs2)c2ccc3c(c2)OCO3)c1 (centres undefined) | -83* | 17% | ? | -33% | ? | -13%
C/C=C(/C)C(=O)OC1C(OC(C)=O)[C@@]2(CO)C(O)C[C@@]3(C)C(=CCC4[C@@]5(C)CCC(OC6OC(C(=O)O)[C@@H](O[C@@H]7OC(CO)C(O)C(O)C7O)C(O)[C@H]6O[C@@H]6OC(CO)C(O)C(O)C6O)[C@](C)(CO)C5CC[C@@]43C)C2CC1(C)C (some centres undefined) | . | . | . | . | . | -9%
CCOC(=O)c1c(C)[nH]c(N=Nc2ccc(OC)cc2)c1C | 0 | -3% | -22% | . | . | 19%
O=C(CCN1CCN(C(c2ccccc2)c2ccccc2)CC1)N/N=C/c1ccc(O)cc1 | -33 | 2% | ? | ? | ? | -22%
CCN1CCN(Cc2ccc(NC(=O)c3ccc(C)c(NC(=O)c4cccc5[nH]ccc45)c3)cc2C(F)(F)F)CC1 | -99*! | 0% | 9% | . | . | 18µM*!
CCOC(=O)N1CCN(S(=O)(=O)c2ccc(C(=O)N(CCCN(C)C)c3nc4ccc(CC)cc4s3)cc2)CC1 | -62* | -3% | ? | ? | -42%[46.1 µM] | -7%
CCCN(CCC)CCNC(=O)Cn1ncc2c([nH]c3ccc(C)cc32)c1=O | 13 | . | . | . | 18%[46.1 µM] | -6%
Cc1ccc2c(c1)C(c1ccc(F)cc1)N(C(=O)c1cccc(C(F)(F)F)c1)CC(=O)N2 (centres undefined) | -107* | . | . | ? | -26%[46.1 µM] | 23%
C=CCC[C@H](Cc1ccc(F)cc1)C(=O)OC[C@@H](NC(=O)[C@@H](CC=C)CC(=O)N(CCO)Cc1ccccc1)C(C)(C)C | 11 | 5% | 3.2µM* | . | . | ?
COc1cc(OC)cc(C(=O)N2CCCC(n3cc(C(=O)NCC(C)C)nn3)C2)c1 (centres undefined) | . | . | . | . | . | 11%
O=c1c2cccc3c2c(nn1CN1CCOCC1)-c1ccccc1-3 | . | -19% | ? | ? | ? | -11%
COc1ccc(S(=O)(=O)N2CCOCC2)cc1NC(=O)CSc1nnc(C2CC2)n1N | 6 | 8% | 10% | . | . | ?
COc1ccccc1C(=O)N1CCN(CCc2ccccc2)CC1 | 9 | -4% | 11% | 12% | 2% | 5%
O=C(Nc1cccc(Cl)c1)Nc1nnc(CSCCOc2ccc(Cl)cc2)s1 | -72* | 24% | 2.5µM* | ? | ? | ?
Cc1nn2c(COc3ccc(NC(=O)c4ccccc4Cl)cc3)nnc2c2ccccc12 | -18 | 12% | ? | 7.1µM* | ? | -28%
Cc1ccc(C)c(S(=O)(=O)NCCC(=O)N2CCCC(C(N)=O)C2)c1 (centres undefined) | -83* | -2% | 6% | . | . | 0%
Cc1ccc(NC(=O)NCc2ccco2)cc1[N+](=O)[O-] | -32 | . | . | . | . | .
Cc1ccc(C)c(S(=O)(=O)N2CCN(CC(=O)NC(=O)NCc3ccccc3)CC2)c1 | -1 | 2% | -12% | ? | 26µM* | ?
SMILES | HCMV inh | SARS PLP yeast | HCV inhibitor | MARV entry inh | Lassa entry inh | FMDV inh
Cc1ccc(CN=C(N)Nc2nc(C)cc(C)n2)cc1 | -80* | 1% | 16µM* | 11µM* | -23% | -24%
Oc1ccc(COCc2ccc(F)cc2)c2cccnc12 | . | 1% | . | . | . | .
COc1cccc(-c2csc(N3CCN(C(=O)Nc4ccccc4OC)CC3)n2)c1 | 47 | -18% | -14% | -4% | 20% | 6%
O=S1(=O)[C@H]2C[C@H](CO)O[C@@]2(CO)CN1Cc1ccc(-c2ccc(F)cc2)cc1 | -20 | -1% | 11µM* | . | . | -19%
CCc1ccc(NC(=O)c2cnn(-c3ccccc3)c2C2CCNCC2)cc1 | ? | -4% | 28% | -17% | 1% | -20%
C[C@H]1CC[C@H]2C(=O)N(Cc3ccccc3)C[C@H](O)CN2[C@H]1c1cccc(Br)c1 | . | . | . | -5%[14.2 µM] | 14%[14.3 µM] | .
Cc1ccc(-c2nn(-c3ccccc3)cc2/C=N/NC(=O)CSc2nnc(C)n2-c2ccccc2)cc1 | 39 | -7% | 14µM* | -29% | ? | 19%
CCCc1nc2c(C)cc(C)cc2c(N)c1CC | 28 | 2% | ? | 23µM* | -1% | -24%
O=C1C2C(c3ccccc3)C=CC(c3ccccc3)C2C(=O)N1CCCO (centres undefined) | -21 | -5% | 6% | 1% | 1% | 32µM*
O=C(c1ccc(S(=O)(=O)N2CCCC2)cc1)N(c1ccccc1)C1C=CS(=O)(=O)C1 (centres undefined) | -9 | -3% | 14% | 19% | 24% | -19%
CC(C)(C)NC(=O)CCN(/N=C/c1ccc([N+](=O)[O-])o1)C1=NS(=O)(=O)c2ccccc21 | -95* | -11% | ? | ? | -2% | ?
Cc1ccc(NC(=O)CCn2c(=O)c3cccn3c3ccccc32)c(C)c1 | ? | -2% | ? | . | . | ?
Oc1ccc(-c2nc3ccccc3s2)c(O)c1 | 19 | -7% | -5% | ? | 15%[46.1 µM] | 22%
CCN1CCN(/C=N/c2nc3c(s2)CCCC3)CC1 | -69* | 1% | ? | 5.8µM* | ? | .
Cc1nnc(SCC(=O)Nc2ccccc2NC(=O)CSc2nnc(C)s2)s1 | 13 | . | 7% | -5% | 5% | -7%
COc1ccc(C2(c3ccc(OC)cc3)NC(=O)N(CC(=O)NC3(C#N)CCCC3)C2=O)cc1 | -16 | 0% | -12% | 0% | -9% | -25%
CC(C)NC(=O)[C@H](CSCc1ccccc1)N1Cc2ccccc2C1=O | 5 | 4% | 16% | 3% | 0% | -11%
CCN(CC)CCN(C(=O)c1ccco1)c1nc2c(C)cccc2s1 | 30 | . | . | . | -2%[46.1 µM] | 18%
Cc1[nH]n(-c2ccc([N+](=O)[O-])cc2)c(=O)c1C=NCCc1c(C)[nH]c2ccccc12 | -10 | -31% | -3% | ? | 8% | 25µM*
N#Cc1ccc(-c2nc3c4ccccc4ccn3c2CC2CCCCC2)cc1 | 44 | . | . | . | . | -12%
COc1ccc2c(C)cc(N3CCOCC3)nc2c1 | 17 | 1% | 25µM* | 27% | ? | 50%
C[C@@]12CCCO[C@@]13C=CC(=O)C=C3CCC2 | 17 | . | . | . | . | .
